Results on nine compounds are retold here after PubChem BioAssay (NCATS).

Structures are written as SMILES. Inconclusive results are not listed. Activity calls are given as the source filed them. Unless noted, calls follow the shape of the dose curve; as a rule, active = well fitted cell-killing curve with a large enough effect; inconclusive = small, poorly fitted or top-dose-only effect, or effect the other way; inactive = no such curve, though single readings can be large or run the other way.

The nature of assay [1]: Quantitative High-Throughput drug screen in 47 multiple myeloma cell lines against the NCATS MIPE library collection: PE2_PLB cell viability assay (AID 1919869). Also: nearly all actives have a fitted effect of over 35% in size. Also: potency is read from the fitted curve at half-maximal effect. The essentials: (§1)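 Cells were exposed to library compounds for 48 hours, after which ATP was measured by CellTiter-Glo. Signal was taken as median relative luminescence units.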
Assay [2] is described as follows: Quantitative High-Throughput drug screen in 47 multiple myeloma cell lines against the NCATS MIPE library collection: PCM6_Riken cell viability assay (AID 1919870). Also: nearly all actives have a fitted effect of over 30% in size. Also: potency is read from the fitted curve at half-maximal effect. The essentials: as §1
The nature of assay [3]: Quantitative High-Throughput drug screen in 47 multiple myeloma cell lines against the NCATS MIPE library collection: RPMI8226_ATCC cell viability assay (AID 1919871). Also: nearly all actives have a fitted effect of over 30% in size. Also: potency is read from the fitted curve at half-maximal effect. A digest of the protocol:
as §1

Assay [4] is described as follows: Quantitative High-Throughput drug screen in 47 multiple myeloma cell lines against the NCATS MIPE library collection: KMS28BM_JCRB cell viability assay (AID 1919874). Also: nearly all actives have a fitted effect of over 35% in size. Also: potency is read from the fitted curve at half-maximal effect. The essentials: as §1
A short description of assay [5]: qHTS drug screen for cell cycle checkpoint inhibitors in PARPi-resistant BRCA-mutant ovarian cancer cell lines. (AID 1963452; calls by dose curve; also: potency is read from the fitted curve at half-maximal effect). Particulars: PEO1/OlaR viability, CellTiter-Glo luminescence, 96 h; for Z-AUC: stronger effect = lower value. A digest of the protocol:
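PEO1, PEO4 and PEO1/OlaR ovarian cancer cells, 600 per well, exposed 96 h at 37C to a dilution series. Viability read by CellTiter-Glo luminescence, normalized to DMSO and empty wells; activity summarized as Z-AUC.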
Background: qHTS replaces the single test concentration by a dilution series.

Assay [6] can be described thus: Quantitative High-Throughput drug screen in 47 multiple myeloma cell lines against the NCATS MIPE library collection: KMS11_JCRBsus cell viability assay (AID 1919873). Also: nearly all actives have a fitted effect of over 50% in size. Also: potency is read from the fitted curve at half-maximal effect. The essentials: as §1
The nature of assay [7]: qHTS for identification of novel therapeutic agents for treatment of microphthalmiaassociated transcription factor (MiT) renal cell carcinoma (RCC) (AID 1963991). As to conditions: CellTiter-Glo, 48 h, stronger effect = lower value. The essentials: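 Three TFE3-fusion RCC lines (UOK109, UOK124, UOK145), 500 cells/well in complete medium, were treated with MIPE 4.0 compounds for 48 hours at 37 C. Viability was by CellTiter-Glo luminescence, normalized to DMSO (100%) and empty wells (0%); curves fitted over 11 concentrations.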

Assay [8] in a line: Quantitative High-Throughput drug screen in 47 multiple myeloma cell lines against the NCATS MIPE library collection: OPM2_DSMZ cell viability assay (AID 1919872). Also: potency is read from the fitted curve at half-maximal effect; nearly all actives have a fitted effect of over 30% in size. A digest of the protocol:
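Myeloma cells (500 per well) were exposed to MIPE 4.0 compounds by pin transfer and incubated 48 hours at 37C, 5% CO2. Viability was read as ATP by CellTiter-Glo luminescence, normalised to DMSO (100%) and media-only (0%) wells.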

[9] abbreviates: measured here: PEO1 parental Z-AUC.
Setting [10] is: TFE3-RCC UOK109 viability, measured here: UOK109 Z-AUC.
[11] abbreviates: TFE3-RCC viability, measured here: UOK124 Z-AUC.
The mark [12] stands for this setting: TFE3-RCC viability, measured here: UOK145 Z-AUC.

On to `Nc1nccc(Oc2ccc(NC(=O)c3c[nH]cc(-c4ccc(F)cc4)c3=O)cc2F)c1Cl`, for which the Potency in assay [1] is 18.7 µM (active); in assay [2] it was 18.7 µM (active); in assay [3], 20.9 µM (active); in assay [4], 20.9 µM (active). The Z-AUC is -0.747 (inactive) in assay [5], -0.587 in assay [5] (setting [9]) and -1.14 in assay [5] (measured here: PEO4 Z-AUC).
On to `COc1cccc(Nc2c(C(N)=O)cnc3c(C)cc(S(=O)(=O)c4cccc(C(=O)N(C)C)c4)cc23)c1`, for which the Potency entry in assay [1], in assay [2], in assay [3], in assay [6] and in assay [4] was “inactive” in each case. Besides, the Z-AUC was -0.363 (inactive) in assay [5], 0.84 in assay [5] (setting [9]) and 0.84 in assay [5] (measured here: PEO4 Z-AUC). Further, the z-score came out at 1.38 in assay [7] (setting [10]), 0.911 in assay [7] (setting [11]) and 0.957 in assay [7] (setting [12]).
For `O=C(c1cncc(Br)c1)N1CCC(N2CCCC2)CC1`, the Potency result in assay [1], in assay [2], in assay [3], in assay [6] and in assay [4] was “inactive” each time. The Z-AUC in assay [5] was -0.226 (inactive); in assay [5] (setting [9]) it was -0.235; in assay [5] (measured here: PEO4 Z-AUC), 0.232. Moreover, the z-score amounted to 0.796 in assay [7] (setting [10]), 0.785 in assay [7] (setting [11]) and 0.752 in assay [7] (setting [12]).
With `O=C(O)c1ccc2c(c1)nc(Nc1cccc(Cl)c1)c1ccncc12`, the Potency in assay [1] is 2.64 µM (active); in assay [2] it was 2.64 µM (active); in assay [3], 18.7 µM (active); in assay [6], 7.43 µM (active). For the same compound, the Z-AUC in assay [5] is -0.0299 (inactive); in assay [5] (setting [9]), -0.574; in assay [5] (measured here: PEO4 Z-AUC) it was -0.726.
For the compound `CC1(C)CCC(c2ccc(Cl)cc2)=C(CN2CCN(c3ccc(C(=O)NS(=O)(=O)c4ccc(N[C@H](CCN5CCOCC5)CSc5ccccc5)c(S(=O)(=O)C(F)(F)F)c4)cc3)CC2)C1`, the Potency in assay [1] was 2.64 µM (active); in assay [2], 0.0264 µM (active); in assay [3] it was 2.96 µM (active). Also, the results for the Z-AUC in assay [5], in assay [5] (setting [9]) and in assay [5] (measured here: PEO4 Z-AUC) were -0.481 (inactive), -0.554 and -1.15, respectively.
On to `COc1cc2ncn(-c3cc(OCc4ccccc4C(F)(F)F)c(C(N)=O)s3)c2cc1OC`, for which the Potency is 18.7 µM (active) in assay [1]; 5.9 µM (active) in assay [2]; 5.26 µM (active) in assay [3]; 0.296 µM (active) in assay [6]; 0.526 µM (active) in assay [4]. In addition, the Z-AUC in assay [5] is -1.24 (inactive); in assay [5] (setting [9]), -0.678; in assay [5] (measured here: PEO4 Z-AUC), -1.55.
On to `C#Cc1cccc(Nc2ncnc3cc(OC)c(OCCCCCCC(=O)NO)cc23)c1`, for which the Potency in assay [1] was 0.0935 µM (active); in assay [2] it was 0.187 µM (active); in assay [3] it was 1.87 µM (active); in assay [5], 0.616 µM (active). The Z-AUC in assay [5] (setting [9]) is -1.22; in assay [5] (measured here: PEO4 Z-AUC), -1.32.
Regarding `CCN(CC)CCCCNc1ncc2cc(-c3cc(OC)cc(OC)c3)c(NC(=O)NC(C)(C)C)nc2n1`, the Potency was 20.9 µM (active) in assay [1], 5.26 µM (active) in assay [2], 20.9 µM (active) in assay [8] and 23.5 µM (active) in assay [6]. For the same compound, the Z-AUC in assay [5] was -1.19 (inactive); in assay [5] (setting [9]), 1.07; in assay [5] (measured here: PEO4 Z-AUC) it was 0.00955.
Turning to `Cn1cc(-c2[nH]c3cc(NC(=O)[C@H](N)C4CCCCC4)cc4c3c2C=NNC4=O)cn1`, the Potency in assay [1] is 0.372 µM (active); in assay [2], 1.05 µM (active); in assay [8], 7.43 µM (active); in assay [6], 2.64 µM (active); in assay [4] it was 1.32 µM (active). Moreover, the figures for the Z-AUC in assay [5], in assay [5] (setting [9]) and in assay [5] (measured here: PEO4 Z-AUC) were -0.173 (inactive), -0.184 and -0.421, respectively.
